Reference: PubChem BioAssay (NCI)
About 79,000 compounds went through this panel and 15% of them were active in at least one assay; those are over-represented in the sample as a whole. Calls of active or inactive are those of the source. No stated cut-off is given here; in the data, active means growth inhibition above about 70%; inactive means the rest.

What was measured:
[1] = NCI Yeast Anticancer Drug Screen. Data for the rad52 strain (AID 147);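 further: 0% = growth of vehicle-treated control cultures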; conditions: S. cerevisiae rad52 mutant growth inhibition, hits give high values
Outline: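 Growth of repair-deficient yeast cells was compared between compound-treated and vehicle-treated cultures to give percent inhibition.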

[2] = NCI Yeast Anticancer Drug Screen. Data for the wt1 strain (AID 149);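 further: 0% = growth of vehicle-treated wt1 cultures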; conditions: S. cerevisiae wt1 strain (SPY 50644) growth inhibition, hits give high values
Outline: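 Growth inhibition read against vehicle controls after compound exposure of the wt1 yeast strain.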

[3] = NCI Yeast Anticancer Drug Screen. Data for the mgt1 strain (AID 153); conditions: S. cerevisiae mgt1 mutant growth inhibition, hits give high values
Outline: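 Compounds were applied to mgt1 mutant yeast, and growth was then compared against vehicle-treated control cultures to give percent inhibition.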

[4] = NCI Yeast Anticancer Drug Screen. Data for the rad50 strain (AID 155);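 further: 0% = growth of vehicle-only cultures of the same strain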; conditions: S. cerevisiae rad50 strain growth inhibition, hits give high values
Outline: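 Readout: growth inhibition relative to vehicle-treated cultures. Compound exposure was carried out in a genetically defined yeast strain deficient in DNA damage repair.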

[5] = NCI Yeast Anticancer Drug Screen. Data for the mec2-1 strain (AID 157); conditions: S. cerevisiae mec2-1 strain, hits give high values
Outline: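 Compounds were applied to mec2-1 yeast cells. Their growth was then compared with that of vehicle-treated cultures to give growth inhibition.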

[6] = NCI Yeast Anticancer Drug Screen. Data for the sgs1 mgt1 strain (AID 161);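 further: 0% = growth of cultures given vehicle only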; conditions: S. cerevisiae sgs1 mgt1 strain, hits give high values
Outline: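 Percent growth inhibition was derived by comparing compound-exposed mutant yeast with vehicle-exposed cultures. The strain carries alterations in DNA damage repair.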

[7] = NCI Yeast Anticancer Drug Screen. Data for the CLN2oe strain (AID 163);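 further: 0% = growth of vehicle-only control cultures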; conditions: S. cerevisiae CLN2oe strain, hits give high values
Outline: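 Cells of an engineered yeast line with disturbed cell-cycle regulation are treated with compound. Inhibition of growth is then calculated relative to the vehicle-treated reference.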

[8] = NCI Yeast Anticancer Drug Screen. Data for the cln2 rad14 strain (AID 165);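 further: 0% = growth equal to vehicle treated cultures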; conditions: S. cerevisiae cln2 rad14 strain, hits give high values
Outline: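 Strain: cln2 rad14 yeast, altered in cell cycle control and DNA damage repair. Read-out: growth inhibition vs vehicle.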

[9] = NCI Yeast Anticancer Drug Screen. Data for the bub3 strain (AID 167); conditions: S. cerevisiae bub3 mutant strain, hits give high values
Outline: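 Readout: yeast growth inhibition, expressed relative to vehicle-only wells. The test organism is a mutant strain from a panel with lesions in DNA repair or checkpoint genes.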

[10] = NCI Yeast Anticancer Drug Screen. Data for the wt2 strain (AID 169);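 further: 0% = growth of vehicle-treated yeast cultures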; conditions: S. cerevisiae wt2 strain growth inhibition, hits give high values
Outline: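 Growth of compound-treated yeast is measured and expressed as inhibition relative to vehicle-only controls.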

[11] = NCI Yeast Anticancer Drug Screen. Data for the sgs1 strain (AID 173);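 further: 0% = growth of vehicle-only control cultures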; conditions: S. cerevisiae sgs1 mutant, hits give high values
Outline: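 Strain with an altered DNA repair or cell cycle pathway exposed to compound. Growth then measured. Value = inhibition versus vehicle control.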

[12] = NCI Yeast Anticancer Drug Screen. Data for the mlh1 rad18 strain (AID 175); conditions: S. cerevisiae mlh1 rad18 strain growth inhibition, hits give high values
Outline: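 A repair-deficient yeast strain is exposed to test compound, and growth is scored relative to vehicle-treated controls.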

[13] = NCI Yeast Anticancer Drug Screen. Data for the rad18 strain (AID 177); conditions: S. cerevisiae rad18 mutant growth inhibition, hits give high values
Outline: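 DNA-repair-defective yeast; compound treatment; growth inhibition scored against vehicle.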

[14] = NCI Yeast Anticancer Drug Screen. Data for the rad50EPP+ strain (AID 151);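 further: 0% = growth of vehicle-treated control cultures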; conditions: S. cerevisiae rad50 mutant strain, hits give high values
Outline: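 Measured: growth inhibition of rad50EPP+ yeast. Reference: vehicle-treated controls. Screen uses strains with defined genetic alterations in DNA damage repair or cell cycle control.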

[15] = NCI Yeast Anticancer Drug Screen. Data for the rad14 strain (AID 159);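 further: 0% = growth of vehicle-treated control cultures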; conditions: S. cerevisiae rad14 strain growth inhibition, hits give high values
Outline: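 Growth inhibition vs vehicle controls; genetically altered yeast strain (DNA damage repair defect) treated with test compounds.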

[16] = NCI Yeast Anticancer Drug Screen. Data for the mlh1 strain (AID 171);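 further: 0% = growth of vehicle-treated control cultures of the same strain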; conditions: S. cerevisiae mlh1 strain growth inhibition, hits give high values
Outline: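 Test agents were incubated with yeast bearing a defined DNA damage repair or cell cycle control alteration; values are growth inhibition normalised to vehicle-treated cultures.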

[17] = at 5.0 µM (retest, dose inferred, filed as 0.5)
[18] = at 50.0 µM (retest, dose inferred, filed as 5.0)

Measured: growth inhibition

FC(F)(F)c1nc2nc(Cl)c(Cl)nc2n1CCCN1CCOCC1
inactive: [1]; at 1.2 µM 2% | [1]; at 3.7 µM 11% | [1]; at 11.0 µM 20% | [1]; at 33.0 µM 20% | [1]; at 100.0 µM 32% | [2]; at 1.2 µM 0% | [2]; at 3.7 µM 1% | [2]; at 11.0 µM 7% | [2]; at 33.0 µM 12% | [2]; at 100.0 µM 18% | [3]; at 1.2 µM 0% | [3]; at 3.7 µM 5% | [3]; at 11.0 µM 8% | [3]; at 33.0 µM 22% | [3]; at 100.0 µM 34% | [4]; at 1.2 µM 5% | [4]; at 3.7 µM 13% | [4]; [17] 29% | [4]; at 11.0 µM 18% | [4]; at 33.0 µM 22% | [4]; [18] 63% | [4]; at 50.0 µM 67% | [4]; at 100.0 µM 27% | [5]; at 1.2 µM 2% | [5]; at 3.7 µM -15% | [5]; [17] 3% | [5]; at 11.0 µM 12% | [5]; at 33.0 µM 16% | [5]; [18] 15% | [5]; at 50.0 µM 33.1% | [5]; at 100.0 µM 27% | [6]; [17] 19% | [6]; at 50.0 µM 45.9% | [7]; at 1.2 µM 2% | [7]; at 3.7 µM 13% | [7]; at 11.0 µM 23% | [7]; at 33.0 µM 45% | [7]; at 100.0 µM 57% | [8]; [17] -16% | [8]; [18] 54% | [8]; at 50.0 µM -1.1% | [9]; at 1.2 µM 0% | [9]; at 3.7 µM 4% | [9]; [17] 9% | [9]; at 11.0 µM 22% | [9]; at 33.0 µM 52% | [9]; [18] 56% | [9]; at 50.0 µM 55.8% | [9]; at 100.0 µM 35% | [10]; at 1.2 µM -1% | [10]; at 3.7 µM 3% | [10]; at 11.0 µM 13% | [10]; at 33.0 µM 20% | [10]; at 100.0 µM 26% | [11]; at 1.2 µM 4% | [11]; at 3.7 µM 9% | [11]; at 11.0 µM 30% | [11]; at 33.0 µM 50% | [11]; at 100.0 µM 47% | [12]; [17] 5% | [12]; [18] 57% | [12]; at 50.0 µM 64.7% | [13]; at 1.2 µM -6% | [13]; at 3.7 µM 6% | [13]; at 11.0 µM 31% | [13]; at 33.0 µM 31% | [13]; at 100.0 µM 43%
active: [6]; [18] 72%

CCCCCCCC1(N=[N+]=[N-])C(=O)c2ccccc2N(C)C1=O (centres undefined)
active: [1]; at 100.0 µM 75% | [2]; at 100.0 µM 73% | [4]; at 50.0 µM 79.3% | [4]; at 100.0 µM 74% | [5]; at 33.0 µM 72% | [5]; [18] 80% | [5]; at 50.0 µM 81.2% | [5]; at 100.0 µM 80% | [6]; [18] 71% | [6]; at 50.0 µM 79.5% | [7]; at 100.0 µM 79% | [8]; [18] 75% | [9]; [18] 83% | [16]; at 100.0 µM 78% | [11]; at 33.0 µM 71% | [11]; at 100.0 µM 85% | [12]; [18] 87% | [12]; at 50.0 µM 76.3% | [13]; at 100.0 µM 83%
inactive: [1]; at 1.2 µM 2% | [1]; at 3.7 µM 18% | [1]; at 11.0 µM 18% | [1]; at 33.0 µM 68% | [2]; at 1.2 µM 7% | [2]; at 3.7 µM 7% | [2]; at 11.0 µM 7% | [2]; at 33.0 µM 59% | [14]; at 1.2 µM 5% | [14]; at 3.7 µM 15% | [14]; at 11.0 µM 24% | [14]; at 33.0 µM 54% | [14]; at 100.0 µM 65% | [4]; at 1.2 µM -1% | [4]; at 3.7 µM 1% | [4]; [17] -4% | [4]; at 11.0 µM 13% | [4]; at 33.0 µM 67% | [4]; [18] 60% | [5]; at 1.2 µM -3% | [5]; at 3.7 µM -27% | [5]; [17] -1% | [5]; at 11.0 µM -2% | [15]; at 1.2 µM -23% | [15]; at 3.7 µM -20% | [15]; at 11.0 µM -20% | [15]; at 33.0 µM 39% | [15]; at 100.0 µM 63% | [6]; [17] -7% | [7]; at 1.2 µM 21% | [7]; at 3.7 µM 8% | [7]; at 11.0 µM 23% | [7]; at 33.0 µM 61% | [8]; [17] 30% | [8]; at 50.0 µM 68.7% | [9]; at 1.2 µM -9% | [9]; at 3.7 µM -17% | [9]; [17] 3% | [9]; at 11.0 µM -15% | [9]; at 33.0 µM 52% | [9]; at 50.0 µM 64.5% | [9]; at 100.0 µM 69% | [10]; at 1.2 µM 13% | [10]; at 3.7 µM 16% | [10]; at 11.0 µM 20% | [10]; at 33.0 µM 57% | [10]; at 100.0 µM 67% | [16]; at 1.2 µM 20% | [16]; at 3.7 µM 10% | [16]; at 11.0 µM 18% | [16]; at 33.0 µM 61% | [11]; at 1.2 µM 9% | [11]; at 3.7 µM 14% | [11]; at 11.0 µM 20% | [12]; [17] 0% | [13]; at 1.2 µM 18% | [13]; at 3.7 µM 12% | [13]; at 11.0 µM 20% | [13]; at 33.0 µM 67%

OC1CCCc2c1cc1ccc3cccc4ccc2c1c34 (centres undefined)
inactive: [1]; at 1.2 µM -7% | [1]; at 3.7 µM -2% | [2]; at 1.2 µM -2% | [2]; at 3.7 µM -10% | [3]; at 1.2 µM -4% | [3]; at 3.7 µM -8% | [4]; at 1.2 µM -17% | [4]; at 3.7 µM -14% | [4]; [17] 30% | [5]; at 1.2 µM -5% | [5]; at 3.7 µM -5% | [5]; [17] 12% | [15]; at 1.2 µM 0% | [15]; at 3.7 µM 13% | [6]; [17] 29% | [7]; at 1.2 µM -9% | [7]; at 3.7 µM -14% | [8]; [17] -4% | [9]; at 1.2 µM -11% | [9]; at 3.7 µM -3% | [9]; [17] 4% | [10]; at 1.2 µM -1% | [10]; at 3.7 µM 10% | [16]; at 1.2 µM -16% | [16]; at 3.7 µM -10% | [11]; at 1.2 µM -8% | [11]; at 3.7 µM -3% | [12]; [17] 52% | [13]; at 1.2 µM -11% | [13]; at 3.7 µM -3%
active: [1]; at 11.0 µM 98% | [1]; at 33.0 µM 96% | [1]; at 100.0 µM 91% | [2]; at 11.0 µM 99% | [2]; at 33.0 µM 98% | [2]; at 100.0 µM 92% | [3]; at 11.0 µM 99% | [3]; at 33.0 µM 98% | [3]; at 100.0 µM 90% | [4]; at 11.0 µM 98% | [4]; at 33.0 µM 95% | [4]; [18] 92% | [4]; at 50.0 µM 95.6% | [4]; at 100.0 µM 88% | [5]; at 11.0 µM 99% | [5]; at 33.0 µM 96% | [5]; [18] 93% | [5]; at 50.0 µM 94.1% | [5]; at 100.0 µM 88% | [15]; at 11.0 µM 99% | [15]; at 33.0 µM 97% | [15]; at 100.0 µM 91% | [6]; [18] 94% | [6]; at 50.0 µM 97.4% | [7]; at 11.0 µM 99% | [7]; at 33.0 µM 97% | [7]; at 100.0 µM 91% | [8]; [18] 94% | [8]; at 50.0 µM 94% | [9]; at 11.0 µM 98% | [9]; at 33.0 µM 97% | [9]; [18] 92% | [9]; at 50.0 µM 95.5% | [9]; at 100.0 µM 89% | [10]; at 11.0 µM 100% | [10]; at 33.0 µM 98% | [10]; at 100.0 µM 94% | [16]; at 11.0 µM 98% | [16]; at 33.0 µM 97% | [16]; at 100.0 µM 90% | [11]; at 11.0 µM 99% | [11]; at 33.0 µM 97% | [11]; at 100.0 µM 90% | [12]; [18] 93% | [12]; at 50.0 µM 94.8% | [13]; at 11.0 µM 99% | [13]; at 33.0 µM 98% | [13]; at 100.0 µM 92%
